Viability data for 40 molecules are collected here from PubChem BioAssay.

The structures appear in SMILES notation.

This assay is described as follows: reversal of MRP1-mediated doxorubicin resistance, pilot screen, H69AR cells, doxorubicin co-treatment (AID 601). The settings on record: H69AR cells + 2 uM doxorubicin, CellTiter-Glo, 72 h; measured here: viability with 2 uM doxorubicin; at 10 µM; stronger effect = lower value.
In the case of `Cn1c2c(c(=O)[nH]c1=O)C(NC(=O)c1ccco1)(C(F)(F)F)C(=O)N2` (stereo not given), the viability was determined as 92.3%.

For the molecule `c1ccc(CSCc2cn3ccsc3n2)cc1`, the viability stood at 84.6%.

As for `CCCn1c(SCC(=O)Nc2cc(C)on2)nc2c1c(=O)n(C)c(=O)n2C`, the viability stood at 84.6%.

For the molecule `CCN(CC)C(=O)C1CCC(CNS(=O)(=O)c2cccc3cccnc23)CC1` (stereo not given), the viability stood at 97.1%.

For the molecule `CC(C)OC(=O)CSc1nnnn1-c1ccc2c(c1)OCCO2`, the viability was 82.2%.

`Cc1ccc(OCC(=O)N2CCN(C(=O)CCC3CCCC3)CC2)cc1`: the viability was 100%.

`CC1(C)CC(=O)C(C=Nc2ccncc2)=C(O)C1`: the viability is 99.3%.

Consider `CCCCN(CC)S(=O)(=O)N1CCC(C(=O)NCc2ccc(F)cc2)CC1`, for which the viability was determined as 101%.

As to `CCOC(=O)C1(C(=O)OCC)C(c2ccccc2)CC(O)N1C(C)=O` (stereo not given), the viability amounted to 80%.

Take `CCOc1ccccc1N(C(=O)c1ccco1)C(C(=O)NC1CCCC1)c1cccnc1` (stereo not given): the viability amounted to 96.6%.

As for `Cc1ccc(CNC(=O)C2CC(=O)OC23CCCC3)c(C)c1` (stereo not given), the viability worked out at 94.1%.

Turning to `Cc1ccc(-c2nnc(-c3ccc(Br)cc3)o2)o1`, the viability came to 84.5%.

As to `COC(=O)CSc1nc2sc3c(c2c(=O)n1C1CCCCC1)CCN(C)C3`, the viability was found to be 92.1%.

As for `CCOC(=O)Cc1csc(NC(=O)CSc2nnc(C(C)C)n2CC)n1`, the viability worked out at 88.2%.

As to `CCOC(=O)Cn1nnnc1CN(Cc1ccc(OC)cc1)Cc1cc2cc(C)cc(C)c2[nH]c1=O`, the viability was determined as 74.2%.

Turning to `CC(=O)CCc1ccc(OCCCCn2cncn2)cc1`, the viability is 89.6%.

`COc1ccc(CC(=O)OCn2nnc3ccccc3c2=O)cc1`: the viability came to 101%.

Turning to `CC(=O)Nc1sc2c(c1C#N)CCCCC2`, the viability came to 90.2%.

As for `Cc1ccccc1-c1nc(CS(=O)(=O)CC(=O)N(C)C2CCCCC2)c(C)o1`, the viability came to 92.2%.

For the molecule `COCCn1c(CN(Cc2ccccc2)Cc2ccccc2)nc2c1c(=O)n(C)c(=O)n2C`, the viability is 93%.

As for `Cn1c(SCc2ccccc2)nnc1C1CCCNC1` (stereo not given), the viability was 94.8%.

`COc1cccc(N(C(=O)c2ccco2)C(C(=O)NC2CCCC2)c2ccc(N(C)C)cc2)c1` (stereo not given): the viability worked out at 77.2%.

On to `O=C(CCSc1ccccc1)Nc1ccc(S(=O)(=O)N2CCOCC2)cc1`, for which the viability was 91.6%.

On to `Cc1cc(Nc2ccccc2F)n2ncnc2n1`, for which the viability was determined as 88.3%.

As to `CCOP(=O)(c1ccc(N(C)C)cc1)C(O)c1c(Cl)cccc1Cl` (stereo not given), the viability stood at 89.6%.

Turning to `CCN1CCN(c2c(Cl)cccc2NC(=O)c2ccc3c(c2)OCCO3)CC1`, the viability was 80.4%.

Turning to `CC1CN(c2nc3ccccc3nc2C(C#N)C(=O)OC2CCCCC2)CC(C)O1` (stereo not given), the viability came out at 83.5%.

`CCOc1cc(NC(=O)c2ccccn2)c(OCC)cc1NC(=O)CC(C)C`: the viability stood at 95.2%.

In the case of `C(#Cc1ccccc1)Cn1nnc2ccccc21`, the viability was determined as 75.6%.

With `Cn1cccc1Cc1nnc(SCC(N)=O)n1-c1ccc(F)cc1`, the viability came to 87.6%.

Turning to `Cn1c(=O)c2c(-c3ccncc3)c3c(nc2n(C)c1=O)-c1ccccc1C3=O`, the viability came out at 92%.

`CCCCOC(=O)CSc1nc2c(cc1C#N)C(=O)CC(C)(C)C2`: the viability is 89.4%.

For `COCCN(C(=O)CNC(=O)c1ccco1)C(C(=O)NC1CCCCC1)c1cccc(OC)c1` (stereo not given), the viability amounted to 89.6%.

With `CCCCCn1c2nc3ccccc3nc2c2c(=O)n(CC(C)C)cnc21`, the viability stood at 91.3%.

As for `CCOC(=O)c1sc2nc(SCC#N)n(CCCN3CCCC3=O)c(=O)c2c1C`, the viability amounted to 84%.

With `COc1ccc(N2C(=O)C3C4C=CC(C4)C3C2=O)nn1` (stereo not given), the viability was 81.8%.

With `Clc1cccc(-c2nn3c(Cn4cnc5ccccc54)nnc3s2)c1`, the viability is 96.6%.

Regarding `O=C(O)C1CCCN1c1ncnc2c1oc1ccccc12` (stereo not given), the viability worked out at 99.4%.

As to `O=C(NCCSCc1ccco1)Nc1cccc(Cl)c1`, the viability came to 84.2%.

`CCSc1nc2c(c(=O)n(C)c(=O)n2C)n1Cc1ccc(Cl)cc1`: the viability is 87.9%.
